# Results taken from PubChem BioAssay.
# Several values for one entry are separate records, joined by “and”; a condition that tells them apart may be missing. Equal values may be shown once. Activity calls are given as the source filed them. Unless noted, how the calls were made is not given here.
# Columns and labels:
# [1] = test system: XIP peptide (Xip251-270) binding; test: small-molecule binders of XIP peptide, primary screen, biochemical, small-molecule microarray, fluorescence 635/667 nm, 0.1 µg/mL protein (AID 1182); details: fluorescent protein binding, 635 nm, higher = more signal, called active from +8 up or from −8 down
# [2] = test system: XIP peptide (Xip251-270); test: small-molecule binders of XIP peptide, primary screen, biochemical, small-molecule microarray, fluorescence 635/667 nm, 0.5 µg/mL protein (AID 1183); details: small-molecule microarray binding, fluorescence 635 nm; higher = more signal
# [3] = Plasmodium falciparum growth inhibition, primary screen, strain 3D7, DAPI fluorescence, 100 nL (AID 1184);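 further: parasites grown inside human red blood cells in medium with human serum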; details: P. falciparum 3D7 growth, 3 d, higher = more signal
# [4] = target: Homeobox protein Hox-A13 (Mus musculus) (UniProt Q62424); test: inhibitors of HoxA13-DNA binding, primary screen, biochemical, fluorescence polarization, labeled oligonucleotide (AID 1185); details: 15 min, higher = more signal, called active from +8 up or from −8 down
# [5] = inhibitors of hydroxyurea-induced Chk1 phosphorylation, primary screen, imaging, HeLa, phospho-Chk1 antibody, percent positive cells (AID 1186); details: hydroxyurea-induced phospho-Chk1 immunofluorescence imaging, higher = more signal
# [6] = inhibitors of hydroxyurea-induced Chk1 phosphorylation, primary screen, imaging, HeLa, phospho-Chk1 nuclear intensity (AID 1187); details: hydroxyurea-induced phospho-Chk1 immunofluorescence imaging, higher = more signal
# Chain of Homeobox protein Hox-A13 (Mus musculus) (Q62424 whole entry, looked up): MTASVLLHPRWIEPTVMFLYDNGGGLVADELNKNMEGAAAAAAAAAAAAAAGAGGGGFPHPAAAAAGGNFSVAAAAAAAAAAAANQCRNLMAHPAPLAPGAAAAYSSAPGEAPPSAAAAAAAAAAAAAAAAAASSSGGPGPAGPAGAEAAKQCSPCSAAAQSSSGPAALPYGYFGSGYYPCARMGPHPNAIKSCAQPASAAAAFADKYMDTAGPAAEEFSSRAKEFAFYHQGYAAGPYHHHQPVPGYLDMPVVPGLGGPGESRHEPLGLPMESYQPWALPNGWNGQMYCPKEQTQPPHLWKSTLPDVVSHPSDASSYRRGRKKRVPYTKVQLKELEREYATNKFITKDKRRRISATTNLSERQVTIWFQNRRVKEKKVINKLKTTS
SMILES,composite z-score [1],composite z-score [2],z-score [3],z-score [4],z-score [5],z-score [6]
CC(C)[Si]1(C(C)C)OCc2cc(C3CC3)nc(CCc3ccccc3)c21,1.11 (inactive) and 0.0908 (inactive),-0.663 and -0.481,-0.541 and 0.653,-0.448 (inactive) and 0.438 (inactive),0.0389 (inactive) and 0.993 (inactive),0.579 (inactive) and 0.548 (inactive)
CCCC[C@@H]1CN2[C@@H](CC[C@@H](C)[C@@H]2c2ccc(Br)cc2)C(=O)O1,0.177 (inactive) and 0.122 (inactive),0.712 and 0.647,0.524 and 0.888,-3.5 (inactive) and -2.53 (inactive),,
Cc1ccc(S(=O)(=O)OC[C@@H]2CN3[C@@H](CC[C@@H](C)[C@@H]3c3ccc(Br)cc3)C(=O)O2)cc1,0.589 (inactive) and -0.699 (inactive),0.432 and 0.299,-0.17 and -0.013,0.16 (inactive) and 0.956 (inactive),,
C[C@@H](ON=C1[C@H]2CCn3c(=O)n(-c4ccccc4)c(=O)n3[C@H]2[C@H](O)[C@@H]2O[C@H]12)c1cn([C@H](CO)Cc2ccccc2)nn1,0.764 (inactive),0.297,-0.516,-2.41 (inactive),,
C=C[C@@H](C)[C@@H](O)c1ccc(OCCO)cc1,-0.704 (inactive) and -0.999 (inactive),-0.664 and 0.0227,-0.892 and 0.0904,-0.592 (inactive) and -0.123 (inactive),1.19 (inactive) and -0.153 (inactive),1.48 (inactive) and 0.641 (inactive)
C=CCN(CCCC)C(=O)C1N(CCCCCCO)C(=O)C2C(C(=O)O)C3C=CC21O3 (centres undefined),-0.489 (inactive) and -0.198 (inactive),-0.838 and -0.558,1.51 and 1.68,-0.284 (inactive) and -0.72 (inactive),0.527 (inactive) and 1.03 (inactive),0.977 (inactive) and 1.09 (inactive)
COC(=O)CC=C[C@@H](C)[C@@H](CO)NS(=O)(=O)c1ccc(C)cc1,-0.468 (inactive) and 0.212 (inactive),0.169 and 0.315,-0.106 and 0.0276,0.0308 (inactive) and -1.12 (inactive),,
COCn1c2ccccc2c2nnc(C(C)=O)nc21,-0.0478 (inactive) and 0.199 (inactive),-0.392 and -0.333,-1.12 and -1.29,0.732 (inactive) and 0.896 (inactive),,
COC(=O)C1=C(C)N(Cc2ccccc2)C2=C(C(C)=O)C[C@@](O)(C(=O)OC)C(=O)N2[C@@H]1c1ccccc1,0.411 (inactive) and 1.64 (inactive),-0.358 and 0.645,0.467 and 0.637,-1.52 (inactive) and -2.36 (inactive),,
CCOC(=O)[C@@H]1CC=C2CC1C(=O)N1CCC[C@@H]1[C@H]2O[Si](C)(C)C(C)(C)C (some centres undefined),-1.06 (inactive) and -0.793 (inactive),-1.29 and -0.354,1.82 and -0.618,-1.82 (inactive) and -4.44 (inactive),0.113 (inactive) and -0.726 (inactive),0.0897 (inactive) and -0.761 (inactive)
C=CCN(C(=O)C(c1cccs1)N(C(=O)/C=C\C(=O)O)c1c(Cl)cccc1CO)C(C)(C)C (centres undefined),-0.0516 (inactive) and 0.0403 (inactive),0.689 and -1.16,1.83 and 1.67,0.131 (inactive) and -0.43 (inactive),0.221 (inactive) and 0.501 (inactive),0.711 (inactive) and 0.634 (inactive)
C=CCN(C(=O)C1N(CCOCCO)C(=O)C2C(C(=O)O)C3C=CC21O3)C(C)(C)C (centres undefined),-0.348 (inactive) and -0.346 (inactive),0.102 and -0.294,-0.283 and -0.145,-1.32 (inactive) and -0.575 (inactive),-0.262 (inactive) and -0.147 (inactive),-0.47 (inactive) and 0.312 (inactive)
CC(C)[Si]1(C(C)C)OCc2cc(CCCc3cc4c(c(CCc5ccccc5)n3)[Si](C(C)C)(C(C)C)OC4)nc(CCc3ccccc3)c21,-0.189 (inactive) and -0.0317 (inactive),-1.31 and -0.189,0.0742 and 1.55,-1.38 (inactive) and -0.138 (inactive),-0.72 (inactive) and 0.618 (inactive),-0.625 (inactive) and -0.0158 (inactive)
CC(CO)N1C(=O)[C@@H]2C3C(=O)OCCC=C[C@H]3OC23C=CCN(Cn2nnc4ccccc42)C(=O)[C@@H]13 (some centres undefined),0.287 (inactive) and 0.0057 (inactive),0.699 and 0.41,-0.0355 and 0.986,-3.43 (inactive) and -5.52 (inactive),0.787 (inactive) and 0.875 (inactive),0.336 (inactive) and 0.749 (inactive)
C=C[C@H](C)[C@H](O)c1ccc(O)c2ccccc12,-0.389 (inactive) and -0.742 (inactive),-0.236 and 0.788,0.138 and 0.719,-3.07 (inactive) and -2.91 (inactive),-1.1 (inactive) and -1.31 (inactive),-0.114 (inactive) and -0.271 (inactive)
C=CC[C@@H](O)c1ccc(O)c2ccccc12,2.01 (inactive) and 0.431 (inactive),0.703 and 0.802,-0.401 and 0.619,-2.24 (inactive),0.024 (inactive) and 0.26 (inactive),0.515 (inactive) and 0.183 (inactive)
CCCCN1CC=CC23O[C@@H]4C=CCCOC(=O)C4[C@H]2C(=O)N(C(C)CO)[C@@H]3C1=O (some centres undefined),-0.0981 (inactive) and -0.455 (inactive),-0.41 and -0.585,0.0728 and -0.271,-5.84 (inactive) and -4.77 (inactive),0.34 (inactive) and -0.204 (inactive),0.293 (inactive) and -0.258 (inactive)
COC(=O)[C@@]1(Cc2ccccc2)[C@H]2c3cc(C(=O)N(C)C)n(C[C@H](O)CO)c3C[C@H]2CN1C(=O)c1ccccc1,0.386 (inactive) and -0.28 (inactive),-0.0997 and 0.84,-0.894 and -0.297,-2.22 (inactive) and -4.41 (inactive),-0.601 (inactive) and 1.42 (inactive),-0.292 (inactive) and 1.06 (inactive)
C=CCN(C(=O)C(c1cccs1)N(C(=O)/C=C\C(=O)O)C(C)(C)CO)c1ccc(OC)cc1 (centres undefined),-0.114 (inactive) and 0.302 (inactive),-1.17 and -0.372,-0.89 and 0.294,-0.168 (inactive) and -2.07 (inactive),-0.951 (inactive) and -0.63 (inactive),-1.17 (inactive) and -0.0664 (inactive)
CN1C(=O)C2CC=C([C@H]3Oc4ccccc4S(=O)(=O)N4CCC[C@@H]34)CC2C1=O (some centres undefined),-0.0989 (inactive) and 0.181 (inactive),-0.128 and -1.09,-0.292 and -0.542,-2 (inactive) and -1.92 (inactive),0.0695 (inactive) and 0.549 (inactive),-0.12 (inactive) and 0.575 (inactive)
O=C1NC(=O)C2C1C=CC(C(O)c1ccc([N+](=O)[O-])cc1)N2Nc1ccc(Cl)cc1Cl (centres undefined),0.376 (inactive) and 0.385 (inactive),0.762 and 0.163,0.698 and 0.664,-5.8 (inactive),-0.85 (inactive) and -0.665 (inactive),-1.15 (inactive) and -0.297 (inactive)
CCOC(=O)C[C@H]1[C@H](OC(=O)c2ccccc2-c2ccccc2)[C@@H](NC(=O)Cc2ccc(OC)cc2)c2cc(OCCCO)ccc2N1C(=O)Cc1ccc(OC)cc1,0.645 (inactive) and -0.44 (inactive),0.0988 and -0.0465,-1.83 and -1.26,-0.622 (inactive) and -3.3 (inactive),-0.901 (inactive) and 0.898 (inactive),-0.496 (inactive) and 0.836 (inactive)
C=CCN(C(=O)C(c1cccs1)N(CCOCCO)C(=O)/C=C\C(=O)O)C(C)(C)C (centres undefined),-0.344 (inactive) and 0.0156 (inactive),-0.281 and -0.228,0.0905 and 0.921,0.175 (inactive) and -0.386 (inactive),0.0502 (inactive) and -0.289 (inactive),-0.124 (inactive) and 0.0803 (inactive)
C=CCN(CCCCC)C(=O)C(c1cccs1)N(C(=O)/C=C\C(=O)O)c1c(Cl)cccc1CO (centres undefined),-0.527 (inactive) and 0.809 (inactive),-1.88 and -0.229,0.114 and -0.445,-0.0384 (inactive) and -1.57 (inactive),0.79 (inactive) and 0.313 (inactive),0.728 (inactive) and 0.468 (inactive)
C=C[C@@H](OC)[C@H](O)c1ccc(O)c(F)c1,-0.25 (inactive) and -2.1 (inactive),0.116 and 0.444,0.295 and 0.636,-0.933 (inactive) and 0.017 (inactive),0.591 (inactive) and -0.353 (inactive),0.496 (inactive) and 0.357 (inactive)
C[N+](C)(C)CCCCCCNC(=O)[C@H]1C[C@H]2C(=O)N[C@@H](CCCC[N+](C)(C)C)C(=O)N2[C@H]1c1ccc(O)cc1,0.0514 (inactive) and -0.283 (inactive),0.0535 and -0.189,-1.28 and 0.581,0.627 (inactive) and -1.31 (inactive),-0.563 (inactive) and 0.0546 (inactive),-0.225 (inactive) and -0.0689 (inactive)
